This is part of a sample that, as a whole, favours compounds with a hit. Of some 79,000 tested, about 15% had one in any assay. Calls of active or inactive are those of the source. No stated cut-off is given here; in the data, active means growth inhibition above about 70%; inactive means the rest.
Columns and labels:
[1] = NCI Yeast Anticancer Drug Screen. Data for the rad52 strain (AID 147);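 further: 0% = growth of vehicle-treated control cultures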; details: S. cerevisiae rad52 mutant growth inhibition, hits give high values
How it was run: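 The repair-mutant yeast strain was incubated with compounds, then growth was read and inhibition derived relative to vehicle.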

[2] = NCI Yeast Anticancer Drug Screen. Data for the wt1 strain (AID 149);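 further: 0% = growth of vehicle-treated wt1 cultures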; details: S. cerevisiae wt1 strain (SPY 50644) growth inhibition, hits give high values
How it was run: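 Vehicle-normalised growth inhibition; strain wt1; compound exposure.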

[3] = NCI Yeast Anticancer Drug Screen. Data for the rad50EPP+ strain (AID 151);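 further: 0% = growth of vehicle-treated control cultures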; details: S. cerevisiae rad50 mutant strain, hits give high values
How it was run: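 Vehicle-normalised growth inhibition; rad50EPP+ yeast strain, altered in DNA damage repair, compound-treated.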

[4] = NCI Yeast Anticancer Drug Screen. Data for the mgt1 strain (AID 153); details: S. cerevisiae mgt1 mutant growth inhibition, hits give high values
How it was run: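 Vehicle-normalized growth inhibition is determined in mgt1 yeast, a strain selected for a defined alteration in DNA repair or cell cycle control.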

[5] = NCI Yeast Anticancer Drug Screen. Data for the rad50 strain (AID 155);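 further: 0% = growth of vehicle-only cultures of the same strain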; details: S. cerevisiae rad50 strain growth inhibition, hits give high values
How it was run: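 A DNA repair-deficient yeast mutant serves as the test organism; compound-induced growth inhibition is calculated against vehicle-treated cells.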

[6] = NCI Yeast Anticancer Drug Screen. Data for the mec2-1 strain (AID 157); details: S. cerevisiae mec2-1 strain, hits give high values
How it was run: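 Mutant yeast (mec2-1) grown with compound; growth inhibition relative to vehicle control reported.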

[7] = NCI Yeast Anticancer Drug Screen. Data for the rad14 strain (AID 159);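 further: 0% = growth of vehicle-treated control cultures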; details: S. cerevisiae rad14 strain growth inhibition, hits give high values
How it was run: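 Vehicle-treated cultures served as the baseline for growth inhibition of a DNA repair-mutant yeast strain exposed to each compound.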

[8] = NCI Yeast Anticancer Drug Screen. Data for the sgs1 mgt1 strain (AID 161);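 further: 0% = growth of cultures given vehicle only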; details: S. cerevisiae sgs1 mgt1 strain, hits give high values
How it was run: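 Percent growth inhibition was derived by comparing compound-exposed mutant yeast with vehicle-exposed cultures. The strain carries alterations in DNA damage repair.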

[9] = NCI Yeast Anticancer Drug Screen. Data for the CLN2oe strain (AID 163);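 further: 0% = growth of vehicle-only control cultures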; details: S. cerevisiae CLN2oe strain, hits give high values
How it was run: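 Compounds are applied to yeast harbouring a defined cell-cycle control change; reduced growth compared with vehicle-treated controls gives the value.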

[10] = NCI Yeast Anticancer Drug Screen. Data for the cln2 rad14 strain (AID 165);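 further: 0% = growth equal to vehicle treated cultures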; details: S. cerevisiae cln2 rad14 strain, hits give high values
How it was run: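 Readout is yeast growth inhibition versus vehicle-treated controls, using a strain with cln2 and rad14 alterations exposed to compound.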

[11] = NCI Yeast Anticancer Drug Screen. Data for the bub3 strain (AID 167); details: S. cerevisiae bub3 mutant strain, hits give high values
How it was run: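 Inhibition values come from growth of compound-treated mutant yeast normalised to vehicle-treated controls.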

[12] = NCI Yeast Anticancer Drug Screen. Data for the wt2 strain (AID 169);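 further: 0% = growth of vehicle-treated yeast cultures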; details: S. cerevisiae wt2 strain growth inhibition, hits give high values
How it was run: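 Against vehicle-treated controls, the growth of yeast exposed to each compound was compared, and the inhibition was recorded.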

[13] = NCI Yeast Anticancer Drug Screen. Data for the mlh1 strain (AID 171);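 further: 0% = growth of vehicle-treated control cultures of the same strain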; details: S. cerevisiae mlh1 strain growth inhibition, hits give high values
How it was run: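 Measured: yeast growth. Reference: vehicle-treated controls. Organism: strain with a defined alteration affecting DNA damage repair or cell cycle control, treated with compound.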

[14] = NCI Yeast Anticancer Drug Screen. Data for the sgs1 strain (AID 173);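 further: 0% = growth of vehicle-only control cultures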; details: S. cerevisiae sgs1 mutant, hits give high values
How it was run: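 Each compound was added to cultures of the altered yeast strain. Growth was recorded, and inhibition was derived by comparison with vehicle controls.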

[15] = NCI Yeast Anticancer Drug Screen. Data for the mlh1 rad18 strain (AID 175); details: S. cerevisiae mlh1 rad18 strain growth inhibition, hits give high values
How it was run: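 Genetically defined yeast (DNA repair-deficient) exposed to compounds; growth inhibition determined relative to vehicle.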

[16] = NCI Yeast Anticancer Drug Screen. Data for the rad18 strain (AID 177); details: S. cerevisiae rad18 mutant growth inhibition, hits give high values
How it was run: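 Vehicle-treated cultures served as the baseline for scoring compound-induced growth inhibition in DNA-repair-mutant yeast.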

[17] = at 5.0 µM (retest, dose inferred, filed as 0.5)
[18] = at 50.0 µM (retest, dose inferred, filed as 5.0)

Measured: growth inhibition

Cc1ccc2ccc(O)cc2c1
inactive: [1]; at 1.2 µM -31% | [1]; at 3.7 µM -35% | [1]; at 11.0 µM -30% | [1]; at 33.0 µM -31% | [2]; at 1.2 µM -22% | [2]; at 3.7 µM -16% | [2]; at 11.0 µM -19% | [2]; at 33.0 µM -11% | [3]; at 1.2 µM -25% | [3]; at 3.7 µM -49% | [3]; at 11.0 µM -25% | [3]; at 33.0 µM -12% | [3]; at 100.0 µM 46% | [4]; at 1.2 µM -25% | [4]; at 3.7 µM -19% | [4]; at 11.0 µM -22% | [4]; at 33.0 µM -21% | [4]; at 100.0 µM 50% | [5]; at 1.2 µM -23% | [5]; at 3.7 µM -28% | [5]; [17] -9% | [5]; at 11.0 µM -38% | [5]; at 33.0 µM -11% | [5]; [18] 33% | [5]; at 50.0 µM 58.2% | [6]; at 1.2 µM -37% | [6]; at 3.7 µM -33% | [6]; [17] -10% | [6]; at 11.0 µM -32% | [6]; at 33.0 µM -42% | [6]; at 50.0 µM 1.85% | [6]; at 100.0 µM 50% | [7]; at 1.2 µM -18% | [7]; at 3.7 µM -20% | [7]; at 11.0 µM -23% | [7]; at 33.0 µM -25% | [7]; at 100.0 µM 56% | [8]; [17] 5% | [8]; [18] 43% | [9]; at 1.2 µM -10% | [9]; at 3.7 µM -13% | [9]; at 11.0 µM -9% | [9]; at 33.0 µM -17% | [10]; [17] 4% | [10]; [18] 53% | [11]; at 1.2 µM 4% | [11]; at 3.7 µM 10% | [11]; [17] 4% | [11]; at 11.0 µM 14% | [11]; at 33.0 µM 14% | [11]; [18] 23% | [12]; at 1.2 µM -18% | [12]; at 3.7 µM -19% | [12]; at 11.0 µM -21% | [12]; at 33.0 µM -20% | [12]; at 100.0 µM 56% | [13]; at 1.2 µM -9% | [13]; at 3.7 µM -19% | [13]; at 11.0 µM -27% | [13]; at 33.0 µM -24% | [13]; at 100.0 µM 68% | [14]; at 1.2 µM -24% | [14]; at 3.7 µM -14% | [14]; at 11.0 µM -38% | [14]; at 33.0 µM -19% | [14]; at 100.0 µM 32% | [15]; [17] -33% | [15]; [18] 63% | [15]; at 50.0 µM 48.5% | [16]; at 1.2 µM -21% | [16]; at 3.7 µM -32% | [16]; at 11.0 µM -22% | [16]; at 33.0 µM -23% | [16]; at 100.0 µM 69%
active: [1]; at 100.0 µM 80% | [2]; at 100.0 µM 71% | [5]; at 100.0 µM 92% | [6]; [18] 95% | [8]; at 50.0 µM 80.1% | [9]; at 100.0 µM 83% | [10]; at 50.0 µM 82% | [11]; at 50.0 µM 86.7% | [11]; at 100.0 µM 88%

O=C(CCCN1CCC(O)(c2ccc(Cl)cc2)CC1)c1ccc(F)cc1
inactive: [1]; at 1.2 µM 13% | [1]; at 3.7 µM 6% | [1]; at 11.0 µM 27% | [1]; at 33.0 µM 31% | [1]; at 100.0 µM 38% | [2]; at 1.2 µM 0% | [2]; at 3.7 µM 7% | [2]; at 11.0 µM 13% | [2]; at 33.0 µM 23% | [2]; at 100.0 µM 14% | [3]; at 1.2 µM -3% | [3]; at 3.7 µM -4% | [3]; at 11.0 µM -6% | [3]; at 33.0 µM -6% | [3]; at 100.0 µM 0% | [4]; at 1.2 µM 17% | [4]; at 3.7 µM 30% | [4]; at 11.0 µM 40% | [4]; at 33.0 µM 58% | [4]; at 100.0 µM 65% | [5]; at 1.2 µM 24% | [5]; at 3.7 µM -8% | [5]; [17] 58% | [5]; at 11.0 µM 69% | [5]; at 33.0 µM 64% | [5]; at 100.0 µM 69% | [6]; at 1.2 µM 19% | [6]; at 3.7 µM 19% | [6]; [17] 33% | [6]; at 11.0 µM 29% | [6]; at 33.0 µM 36% | [6]; at 100.0 µM 41% | [7]; at 1.2 µM 50% | [7]; at 3.7 µM 69% | [8]; [17] 60% | [9]; at 1.2 µM 27% | [9]; at 3.7 µM 31% | [9]; at 11.0 µM 37% | [9]; at 33.0 µM 44% | [9]; at 100.0 µM 49% | [10]; [17] 43% | [11]; at 1.2 µM 38% | [11]; at 3.7 µM 41% | [11]; [17] 48% | [11]; at 11.0 µM 39% | [11]; at 33.0 µM 51% | [11]; at 50.0 µM 66.2% | [11]; at 100.0 µM 59%
active: [5]; [18] 99% | [5]; at 50.0 µM 82.8% | [6]; [18] 100% | [6]; at 50.0 µM 77.7% | [7]; at 11.0 µM 78% | [7]; at 33.0 µM 83% | [7]; at 100.0 µM 86% | [8]; [18] 100% | [8]; at 50.0 µM 91.4% | [10]; [18] 99% | [10]; at 50.0 µM 70.8% | [11]; [18] 99%

From PubChem BioAssay (NCI)
